Assay [1] deals with Aldehyde dehydrogenase, mitochondrial (Homo sapiens) (UniProt P05091). Nature of the assay: qHTS for Inhibitors of the Aldehyde Dehydrogenase Family (ALDH2) Primary screen (AID 2061308). Also: nearly all actives have a fitted effect of over 55% in size.
For assay [2], the target named is Retinaldehyde dehydrogenase 3 (Homo sapiens) (UniProt P47895). The assay is described as follows: qHTS for Inhibitors of the Aldehyde Dehydrogenase Family (ALDH1A3) Primary screen (AID 2061315). (In general: In qHTS, concentration-response curves come from the screen itself.)

Structures are written as SMILES. Records with an inconclusive call do not appear. Where a call stands in place of a potency, no number is given. Calls of active or inactive are those of the source. Calls follow the shape of the dose curve; as a rule, active = well fitted curve in the direction sought with a large enough effect; inconclusive = small, poorly fitted or top-dose-only effect, or another doubt; inactive = no such curve, though single readings can be large; an effect the other way counts as inactive or inconclusive. Square brackets hold non-standard residues; d marks the D form. Peptide text beside a SMILES is read from it. * marks the point of attachment. Dolaproine = CO[C@@H]([C@@H]1CCCN1)[C@@H](C)C(=O)O; Dil = CC[C@H](C)[C@H](NC)[C@@H](CC(=O)O)OC; Doe = c1ccc(C[C@H](N*)c2nccs2)cc1; Aib = CC(C)(N)C(=O)O

Experimental findings from PubChem BioAssay (NCATS) are described below.

Consider `CC[C@H](C)[C@@H]([C@@H](CC(=O)N1CCC[C@H]1[C@H](OC)[C@@H](C)C(=O)N[C@@H](Cc1ccccc1)c1nccs1)OC)N(C)C(=O)[C@@H](NC(=O)C(C)(C)N)C(C)C` (H-[Aib]V[Dil][Dolaproine]-Doe), for which the Potency entry in assay [1] and in assay [2] was “inactive” each time.

Consider `C[C@]12CC[C@@H](O[C@@H]3O[C@H](CO)[C@@H](O)[C@H](O)[C@H]3O)C[C@@]1(O)CCC1C2CC[C@]2(C)[C@@H](C3=CC(=O)OC3)CC[C@]12O` (stereo not given in full), for which the Potency result in assay [1] and in assay [2] was “inactive” in each case.

As for `CCC1C2CC3C4N(C)c5ccccc5C45CC(C2C5O)N3C1O` (stereo not given), the Potency result in assay [1] and in assay [2] was “inactive” throughout.

Consider `COC(=O)C12C(=O)C(C)(O)C(=O)C1(C)C(C)=CC1C34CCC(OC3=O)C(C)(C)C4CCC12C` (stereo not given), for which the Potency entry in assay [1] and in assay [2] was “inactive” in each case.

Take `Cn1cc(Br)c(C2N=C(Nc3nc4ccccc4o3)NC3=C2C(=O)CCC3)n1` (stereo not given): the Potency entry in assay [1] and in assay [2] was “inactive” throughout.

With `CO[C@H]1[C@H](O)[C@H](O[C@H]2CC[C@]3(C=O)C4CC[C@]5(C)[C@H](C6=CC(=O)OC6)CC[C@]5(O)C4CC[C@@H]3C2)O[C@@H](C)[C@@H]1O` (stereo not given in full), the Potency result in assay [1] and in assay [2] was “inactive” each time.

For the molecule `N#Cc1ccc(NC(=O)Nc2nnc(-c3ccncc3)s2)cc1Br`, the Potency result in assay [1] and in assay [2] was “inactive” each time.

`C#CCO[C@H]1CN2CCC1CC2`: the Potency entry in assay [1] and in assay [2] was “inactive” throughout.

`C/C=C(\C)C(=O)O[C@H]1CC2C(=C1C)[C@H]1OC(=O)[C@](C)(O)[C@]1(O)[C@H](OC(=O)CCC)C[C@@]2(C)OC(C)=O` (stereo not given in full): the Potency result in assay [1] and in assay [2] was “inactive” in each case.

For `COC1C(O)C(C)OC(OC2C(CO)O[C@@H](O[C@@H]3CC4CCC5C(CC[C@]6(C)[C@@H](C7=CC(=O)OC7)CC[C@]56O)[C@@]4(C)[C@H](OC(C)=O)C3)C(O)C2O)C1O` (stereo not given in full), the Potency result in assay [1] and in assay [2] was “inactive” each time.
